This is part of a sample that, as a whole, favours compounds with a hit. Of some 83,000 tested, about 20% had one in any assay.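 Interpretation: 100, growth as untreated; towards 0, rising growth inhibition; 0, no net growth; 0 to -100, cell death. Compounds scoring below 10 were considered active.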 A number with no mark means an inactive call. Active and inactive are the calls of the source.

Test systems include HCT-15 colon; HT29 colon; SNB-75 CNS; SNB-19 CNS; U251 CNS; PC-3 prostate; SK-MEL-5 melanoma; UACC-62 melanoma; LOX IMVI melanoma; SK-MEL-28 melanoma; EKVX NSCLC; SN12C renal; UO-31 renal; TK-10 renal; ACHN renal; CAKI-1 renal; A498 renal; CCRF-CEM leukemia; MOLT-4 leukemia.
Holding throughout (assay): NCI-60 one-dose screen, 48 h (100 = growth as untreated, 0 = no growth, -100 = all killed)
What all share (details): 10 µM unless noted

On to `CC/C(=C(/c1ccc(Cl)cc1)c1ccc(OCCN2CCCCC2)cc1)c1ccc(Cl)cc1`, for which the growth with HCT-15 colon was 57.1%; in the assay on HT29 colon it was 23%; with SNB-75 CNS, 85.7%; in the assay on SNB-19 CNS, 85.7%; with U251 CNS it was 62.3%; in the assay with PC-3 prostate, 63.7%. The growth in the assay with SK-MEL-5 melanoma is 86.9%; with UACC-62 melanoma, 97%; in the assay on LOX IMVI melanoma, 82.2%; with SK-MEL-28 melanoma it was 98.5%; in the assay with EKVX NSCLC, 57.4%; in the assay on SN12C renal it was 76.5%. The growth is 58.8% in the assay with UO-31 renal; 90.8% in the assay on TK-10 renal; 91.2% with ACHN renal; 74.4% in the assay on CAKI-1 renal; 94% in the assay with A498 renal; 50.6% in the assay with CCRF-CEM leukemia. Moreover, the growth with MOLT-4 leukemia is 69.2%.

Take `Cc1cnc(NC(=O)Nc2cc(Br)c(C)cc2OC[C@@H]2CNCCO2)cn1`: the growth with HCT-15 colon is 6.54% (active); in the assay with HT29 colon, -6.22% (active); in the assay with SNB-75 CNS, 26.5%; in the assay on SNB-19 CNS, 39.7%; in the assay on U251 CNS it was 11.7%; in the assay with PC-3 prostate it was 39.7%. Moreover, the growth in the assay on SK-MEL-5 melanoma was -92.2% (active); in the assay on UACC-62 melanoma it was 12.2%; in the assay with LOX IMVI melanoma, -78% (active); in the assay with SK-MEL-28 melanoma, -88.7% (active); in the assay on EKVX NSCLC, 25.9%; in the assay with SN12C renal, 39.5%. Besides, the growth with UO-31 renal was -12.3% (active); with TK-10 renal, 28.8%; with ACHN renal it was 3.08% (active); in the assay with CAKI-1 renal, 1.9% (active); in the assay on A498 renal, 18.1%; in the assay on CCRF-CEM leukemia, 4.56% (active). Moreover, the growth in the assay on MOLT-4 leukemia was 2.6% (active).

Consider `CO[C@H]1C[C@@H]2CC[C@@H](C)[C@@](O)(O2)C(=O)C(=O)N2CCCC[C@H]2C(=O)O[C@H]([C@H](C)C[C@@H]2CC[C@@H](O)[C@H](OC)C2)CC(=O)[C@H](C)/C=C(\C)[C@@H](O)[C@@H](OC)C(=O)[C@H](C)C[C@H](C)\C=C/C=C/C=C/1C`, for which the growth with HCT-15 colon is 30.2%; in the assay with HT29 colon, 18.7%; in the assay on SNB-75 CNS, 11%; in the assay with SNB-19 CNS, 39.4%; with U251 CNS, 23.4%; with PC-3 prostate, 32.6%. Moreover, the growth with SK-MEL-5 melanoma was 14.2%; in the assay with UACC-62 melanoma it was 39.2%; with LOX IMVI melanoma, 26.7%; in the assay with SK-MEL-28 melanoma, 38.8%; with EKVX NSCLC, 35.8%; in the assay on SN12C renal, 44.3%. Moreover, the growth in the assay on UO-31 renal is 20.7%; in the assay with TK-10 renal, 43.5%; in the assay on ACHN renal, 39.5%; in the assay with CAKI-1 renal, 39.6%; with A498 renal it was 13.8%; in the assay with CCRF-CEM leukemia, 22.1%. Further, the growth in the assay with MOLT-4 leukemia was 6.08% (active).

Take `Cn1cnc2c(F)c(Nc3ccc(Br)cc3Cl)c(C(=O)NOCCO)cc21`: the growth with HCT-15 colon was 70%; in the assay on HT29 colon it was 7.16% (active); in the assay on SNB-75 CNS, 71.6%; in the assay on SNB-19 CNS, 52.3%; in the assay on U251 CNS, 46.2%; with PC-3 prostate, 90.7%. Further, the growth was 38.2% in the assay with SK-MEL-5 melanoma; -26.6% (active) in the assay with UACC-62 melanoma; 27.6% with LOX IMVI melanoma; -5.61% (active) in the assay with SK-MEL-28 melanoma; 54.4% in the assay with EKVX NSCLC; 65.9% in the assay with SN12C renal. In addition, the growth in the assay with UO-31 renal is 40.9%; in the assay on TK-10 renal it was 33.7%; in the assay on ACHN renal, 52.1%; in the assay with CAKI-1 renal, 40.2%; with A498 renal it was -37% (active); in the assay on CCRF-CEM leukemia, 95.8%. Besides, the growth in the assay with MOLT-4 leukemia is 92.2%.

On to `CC(=O)OC(C(=O)c1ccccc1)c1ccccc1` (configuration not stated), for which the growth in the assay with HCT-15 colon is 105%; in the assay with HT29 colon, 80.4%; in the assay on SNB-75 CNS it was 84.6%; in the assay with SNB-19 CNS, 103%; in the assay with U251 CNS, 106%; in the assay with PC-3 prostate, 89%. Also, the growth was 102% in the assay on SK-MEL-5 melanoma; 100% in the assay with UACC-62 melanoma; 107% in the assay with LOX IMVI melanoma; 107% in the assay on SK-MEL-28 melanoma; 109% in the assay on EKVX NSCLC; 94.6% in the assay with SN12C renal. Moreover, the growth is 75.6% in the assay with UO-31 renal; 94.6% in the assay on TK-10 renal; 101% in the assay on ACHN renal; 91.7% in the assay on CAKI-1 renal; 95.9% in the assay on A498 renal; 104% with CCRF-CEM leukemia. Moreover, the growth in the assay with MOLT-4 leukemia was 102%.

As to `Cc1[nH]n(C(N)=S)c(=O)c1N=Nc1ccc(S(=O)(=O)Nc2ccncn2)cc1`, the growth in the assay on HCT-15 colon was 113%; in the assay on HT29 colon it was 105%; in the assay with SNB-75 CNS, 73.7%; in the assay with SNB-19 CNS, 99.8%; with U251 CNS, 113%; in the assay on PC-3 prostate, 77.1%. Moreover, the growth is 94.6% with SK-MEL-5 melanoma; 101% in the assay with UACC-62 melanoma; 87.4% in the assay on LOX IMVI melanoma; 98.9% in the assay with SK-MEL-28 melanoma; 120% in the assay on EKVX NSCLC; 97.6% with SN12C renal. For the same compound, the growth in the assay on UO-31 renal was 84.6%; with TK-10 renal it was 126%; with ACHN renal, 106%; in the assay with CAKI-1 renal, 155%; in the assay on A498 renal it was 87.4%; in the assay on CCRF-CEM leukemia, -34.3% (active). Further, the growth with MOLT-4 leukemia was 106%.

`O=[N+]([O-])c1cc(Br)cc2c1[nH]c1ccc(Br)cc12`: the growth in the assay with HCT-15 colon is 81.8%; in the assay on HT29 colon, 58.8%; in the assay on SNB-75 CNS it was 19.9%; in the assay with SNB-19 CNS, 81.1%; in the assay with U251 CNS, 58.4%; in the assay on PC-3 prostate, 60%. Further, the growth with SK-MEL-5 melanoma was 88.1%; in the assay on UACC-62 melanoma it was 67.7%; in the assay on LOX IMVI melanoma, 38%; in the assay with SK-MEL-28 melanoma it was 89.8%; in the assay with EKVX NSCLC it was 60.2%; with SN12C renal it was 82.7%. In addition, the growth is 25.5% in the assay on UO-31 renal; 52.8% with TK-10 renal; 32.9% in the assay with ACHN renal; 51.4% with CAKI-1 renal; 76.2% with A498 renal; 65.2% with CCRF-CEM leukemia. In addition, in the assay on MOLT-4 leukemia, the growth was 77.1%.

Consider `O=C(Nc1cccc(Cl)c1)Nc1ncc(CCNc2ncnc3ccsc23)s1`, for which the growth in the assay with HCT-15 colon was 22.9%; in the assay on HT29 colon it was 19.7%; with SNB-75 CNS it was 25.6%; in the assay with SNB-19 CNS, 64.9%; in the assay on U251 CNS it was 38.4%; in the assay on PC-3 prostate, 8.62% (active). Besides, the growth with SK-MEL-5 melanoma was -52% (active); with UACC-62 melanoma, -24.7% (active); with LOX IMVI melanoma, 16.4%; in the assay with SK-MEL-28 melanoma, 33.5%; with EKVX NSCLC it was 34.5%; with SN12C renal it was 53.7%. In addition, the growth in the assay with UO-31 renal was 27.5%; in the assay with TK-10 renal it was 28.9%; with ACHN renal it was 26.8%; in the assay with CAKI-1 renal it was 21.7%; in the assay with A498 renal it was 29.3%; in the assay with CCRF-CEM leukemia, 10.1%. Moreover, the growth with MOLT-4 leukemia was -4.94% (active).

The values above are taken from PubChem BioAssay (NCI).
